Source: PubChem BioAssay (Sanford-Burnham Center for Chemical Genomics)
Rows were chosen to be rich in hits. Some 4% of all compounds tested hit in one or more screens of this group.
tim23-1 inh = growth inhibitors of tim23-1 mutant yeast | S. cerevisiae tim23-1 growth, BacTiter-Glo luminescence, 24 h | 1.3% of 330,000 active | inhibition, % at 20 µM;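 active means growth inhibition of the mutant yeast at or above 50%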;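 further: temperature-sensitive mutant grown at 25 °C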
tim10-1 inh = tim10-1 yeast growth inhibition. S. cerevisiae tim10-1 ts strain growth, BacTiter-Glo, 24 h. inhibition, % at 20 µM. 2.2% of 330,000 active;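 active means inhibition of at least 40%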;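 further: mutant grown at 25 °C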
NALP3 yeast inh = blocks the NALP3 inflammasome reconstituted in yeast. Yeast reconstituted NLRP3/ASC/caspase-1, beta-gal luminescence, 24 h. 0.39% of 330,000 active. AID 2825. inhibition, % at 10 µM;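 active means inhibition of 50% or more; inactive means inhibition below 50%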
NALP1 inh = blocks the NALP1 inflammasome reconstituted in yeast | inhibition, % at 10 µM | 0.61% of 280,000 active | AID 2071 | S. cerevisiae NALP1/ASC/caspase-1 growth, X-gal OD620, 72 h; in the data active means inhibition mostly above about 24%, no sharp cut-off; inactive means mostly below about 32%
TIM10 inh = growth inhibitors of TIM10 yeast strain | inhibition, % at 10 µM | AID 463195 | S. cerevisiae TIM10 strain growth, BacTiter-Glo luminescence, 24 h | 1.4% of 330,000 active;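 active means inhibition of 40% or more at the single tested concentration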;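 further: wild-type TIM10 isogenic control strain grown at permissive 25 °C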
tim10-1 confirm = confirmation of tim10-1 mutant yeast growth inhibitors; shares compounds with tim10-1 inh; S. cerevisiae tim10-1 ts strain growth, BacTiter-Glo, 24 h; inhibition, % at 20 µM; 56% of 7,400 active; AID 463213;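 active means inhibition of yeast growth at or above a set limit in either of two repeat tests at 20 µM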;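 further: tim10-1 mutant grown at permissive 25 °C to find synthetic lethal compounds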
TIM10 conf = confirmation of TIM10 yeast growth inhibitors | shares compounds with TIM10 inh | S. cerevisiae tim10 strain growth, BacTiter-Glo luminescence, 24 h | 63% of 4,600 active | inhibition, % at 10 µM;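 active means inhibition of yeast growth at or above a set limit in either of two replicates at 10 µM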; further: this counterscreen used the strain with wild-type TIM10
Of the large screens only hits and unclear results are named; the others gave an inactive call (follow-up assays come after a bar, where shown).

Cc1ccccc1OCC(=O)Nc1ccc(Cc2ccncc2)cc1	tim10-1 inh 42.0, TIM10 inh 40.5 | tim10-1 confirm 40.4 | TIM10 conf inactive
NC(=O)/C(=N\OC(=O)c1ccco1)c1nc(-c2ccc(Br)cc2)cs1	tim10-1 inh 43, TIM10 inh 46 | tim10-1 confirm 40 | TIM10 conf 43
CCOC(=O)c1[nH]c(C)c(C(=O)C(C)C)c1C	none
COC(=O)c1ccccc1NC(=S)NC(=O)COc1ccccc1Cl	tim10-1 inh 41.8, TIM10 inh 42.3 | tim10-1 confirm inactive | TIM10 conf inactive
CCCCc1ccc(NC(=S)NCc2cccs2)cc1	tim10-1 inh 46.2, TIM10 inh 40.4 | tim10-1 confirm 42.6 | TIM10 conf 34.6
Fc1ccccc1CNC(=S)Nc1cccc(C(F)(F)F)c1	tim10-1 inh 47.1, TIM10 inh 43.1 | tim10-1 confirm 46.0 | TIM10 conf inactive
CC1CSC(N(C(=O)c2ccc(S(C)(=O)=O)cc2)c2ccc(Cl)cc2)=N1 (stereo not given)	none
Cc1ccc(SCCC(=O)N/N=C/c2ccccc2O)cc1	tim10-1 inh 42.5, TIM10 inh 48.2 | tim10-1 confirm inactive | TIM10 conf 44.5
Cc1c(Cl)cccc1NC(=S)NCc1cccs1	none
COCc1nc2oc3ccccc3c(=O)c2cc1C(=O)OC	none
COc1ccccc1NC(=O)C1CCCN(S(=O)(=O)c2ccccc2)C1 (stereo not given)	none
Cc1ccc(N(CC(=O)Nc2cccc(C)c2)S(=O)(=O)c2cccc3nonc23)cc1	tim10-1 inh 42.3, TIM10 inh 44.2 | tim10-1 confirm 33.2 | TIM10 conf 38.7
COc1ccccc1NCC(O)Cn1c2ccccc2c2ccccc21 (stereo not given)	tim10-1 inh 52, TIM10 inh 42 | tim10-1 confirm inactive | TIM10 conf 40
C[C@H]1CN([C@@H](C)CO)C(=O)Cc2cc(NS(=O)(=O)c3ccc(Cl)cc3)ccc2O[C@@H]1CN(C)C(=O)Nc1cccc2ccccc12	none (no result: NALP1 inh)
CC(C)Cn1c2c(c(O)c(C(=O)Nc3nccs3)c1=O)CCCC2	tim10-1 inh 43, TIM10 inh 55 | tim10-1 confirm 39 | TIM10 conf inactive
N#C/C(=C\c1ccccc1)C(=O)Nc1cc(S(=O)(=O)N2CCOCC2)ccc1N1CCCC1	tim10-1 inh 52, TIM10 inh 49 | tim10-1 confirm 33 | TIM10 conf inactive
Cc1ccnc(Nc2nc(-c3ccccc3)cs2)c1	none
COc1ccc(C(=O)Nc2cc(C(=O)c3ccccc3)c(C)oc2=O)cc1	tim10-1 inh 66, TIM10 inh 60 | tim10-1 confirm 70 | TIM10 conf 43
O=C(Nc1ccccc1F)c1ccc([N+](=O)[O-])s1	tim10-1 inh 45, TIM10 inh 56 | tim10-1 confirm 59 | TIM10 conf 64
CCOC(=O)C1=C(COC(=O)c2ccc([N+](=O)[O-])o2)NC(=O)NC1C (stereo not given)	none (no result: NALP1 inh)
O=C(NC(=S)Nc1ccccc1N1CCCC1)c1cccc(F)c1	tim10-1 inh 52.0, TIM10 inh 52.1 | tim10-1 confirm inactive | TIM10 conf 48.3
CCn1c(CNC(=O)c2cccc(C)c2)nnc1SCC(=O)Nc1nnc(C)s1	none
CC(C)c1ccc(/C=C/C(=O)N2CCOCC2)cc1	none
Cc1cc(N2CCCCC2)nc(SCc2ccc(C#N)cc2)n1	tim10-1 inh 47 | tim10-1 confirm inactive
Nc1ccc(C(=O)Nc2ccccc2C(=O)O)cc1	none
CC(C)(C)NC(=O)CN1CCC(O)(c2ccc3c(c2)OCO3)CC1	none
Cc1cccc(NC(=O)c2cc([N+](=O)[O-])ccc2N2CCCCC2)n1	tim10-1 inh 43, TIM10 inh 47 | tim10-1 confirm 39 | TIM10 conf inactive
COc1ccc(S(=O)(=O)Nc2ccc3c(c2)C(=O)N([C@H](C)CO)C[C@H](C)[C@@H](CN(C)C(=O)Nc2ccc(C(F)(F)F)cc2)O3)cc1	none (no result: NALP1 inh)
O=C(c1cccc(C(F)(F)F)c1)C1CCCN(C(=O)CCc2cnccn2)C1 (stereo not given)	none
O=S(=O)(NCc1ccc(Cl)cc1Cl)c1ccc(N2CCOCC2)nc1	none
